In PubChem BioAssay AID720541 (National Center for Advancing Translational Sciences (NCATS), 2013):
Out of some 1,300 compounds screened, about 420 (32%) were called active. Inconclusive results (about 32%) are left out. The list shows a part of the results. A number with no mark means an inactive call. The call rests on the fitted dose curve; in most records, active means well fitted inhibition curve with a large enough effect; inconclusive means small, poorly fitted or top-dose-only effect; inactive means no such curve, though single readings can be large or run the other way.

Biological target: C-terminal-binding protein 1 (Homo sapiens) (UniProt Q13363)
Assay: qHTS for Inhibitors of the Phosphatase Activity of Eya2: Carboxyl-terminal binding protein (CtBP) Counterscreen for Cherry-picked Compounds; further: nearly all actives have a fitted effect of over 65% in size
Conditions: purified protein-protein binding, AlphaScreen, 3 h; series mostly up to 46.1 µM; activity change, negative = inhibition: at the top concentration
Outline: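 AlphaScreen using 25 nM GST-E1A with 25 nM CtBP-6xHIS; compounds at 2.5 nM–46 uM final, 2 h at room temperature, then donor/acceptor beads (20 ug/mL) for 1 h in the dark. Signal normalized to E1A peptide inhibitor (maximum inhibition) and DMSO.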
On the % scale 0 is the no-effect control and ±100 the full control effect; potency means the concentration at half of the fitted maximal effect.

Structure (SMILES)	activity change, negative = inhibition [%]	Potency
Oc1ccc(-c2nc3c4c(ncn3n2)-c2ccccc2CC42CCCC2)cc1	-5.04	–
CCc1c(C)nc(Nc2nc(C)c3ccc(OC)cc3n2)[nH]c1=O	–	3.38 µM (active)
CN(C)c1ccc(C(=C2C=CC(=[N+](C)C)C=C2)c2ccc(N(C)C)cc2)cc1	–	3.79 µM (active)
COc1ccc(NC(=O)c2[nH]c(C)c(C(C)=O)c2C)cc1Cl	-22.9	–
Cc1ccc(Nc2nc(N)nc(CSc3nnc(C)s3)n2)cc1	-28.6	–
CC1C=CCC2C(=O)N(c3ccc(OC(=O)c4cccs4)cc3)C(=O)C12 (centres undefined)	-14.7	–
Brc1ccc(Cn2c(-c3ccc(Br)o3)nc3ccccc32)o1	-29	–
CC1CN(C(=O)c2cc(S(=O)(=O)N(C)c3ccc(F)cc3)ccc2Cl)CC(C)O1 (centres undefined)	1.04	–
Cc1c(C(=O)O)c(O)cc2c1C(=O)c1c(O)c([C@H]3O[C@H](CO)[C@@H](O)[C@H](O)[C@H]3O)c(O)c(O)c1C2=O	–	19 µM (active)
Cc1ccccc1N=C1NC(=O)/C(=C/c2cccn2C)S1	-28	–
CCOC(=O)C1CCCN(C2=C(NS(=O)(=O)c3ccc(Br)cc3)C(=O)c3ccccc3C2=O)C1 (centres undefined)	–	12 µM (active)
Oc1c(Cl)cc(CN2CCOCC2)c2cccnc12	–	0.601 µM (active)
COc1ccc(-n2nc(C)cc2Nc2ccccc2C(=O)O)cc1	–	7.57 µM (active)
COc1cnc(-c2ccccn2)nc1Oc1ccc(C(C)(C)C)cc1	–	3.38 µM (active)
Cc1n[nH]c(=S)n(NC(=O)CC(=O)Nn2c(=S)[nH]nc(C)c2=O)c1=O	–	1.2 µM (active)
O=C(Cc1cccs1)Nc1ccc2c(c1)C(=O)OC2	3.68	–
COc1cc2[nH]cc(C(=O)NCc3ccccc3)c(=O)c2cc1OC	–	3.79 µM (active)
N#C/C(=C\c1ccc(-c2ccc(C(=O)O)cc2)o1)C(=O)Nc1ccc(F)cc1	–	7.57 µM (active)
O=C(/C=C/c1ccccc1)Oc1cccc2cccnc12	–	2.39 µM (active)
CCC(=O)c1cn(CC(=O)Nc2c(C)cccc2C)c2ccccc12	5.57	–
COc1ccc(C(=O)Nc2ccc3nc(C)sc3c2)cc1S(=O)(=O)N1CCOCC1	–	21.3 µM (active)
CCOCCCNC(=O)c1cc2sc(Cl)cc2n1CC	-5.54	–
CN1C(=O)/C(=C2\SC(=S)N(NC(=O)c3cccnc3)C2=O)c2ccccc21	–	15.1 µM (active)
Cc1c(C(=O)/C=C/N(C)C)nnn1-c1ccc(Cl)cc1Cl	3.68	–
O=C(/C=C/c1ccco1)Nc1ccccc1N1CCCC1	-24.3	–

Structure (SMILES)	activity change, negative = inhibition [%]	Potency
COCC(C)n1c(-c2ccc3c(c2)NC(=O)CO3)csc1=Nc1ccc(OC(F)F)cc1 (centres undefined)	-25.4	–
CC1CCN(C(=O)Nc2ccc3nc(-c4ccco4)c(-c4ccco4)nc3c2)CC1	–	15.1 µM (active)
CC1(C)CC(=O)c2c(oc3ccc(NS(=O)(=O)c4cccc5cccnc45)cc23)C1	-5.13	–
Cc1ccc(Nc2nnc(SCC(=O)c3c(N)n(C4CC4)c(=O)[nH]c3=O)s2)cc1C	-9.32	–
O=C1CCCC2=C1C(c1ccco1)Nc1ccc3ccccc3c12 (centres undefined)	-13.1	–
O=C1C(Nc2cccc(O)c2)=C(N2CCCCC2)C(=O)c2ccccc21	–	19 µM (active)
CCN(CC)c1ccc(/C=C2\C=Cc3ccccc32)cc1	–	7.57 µM (active)
Brc1ccc(CSc2ccc3nnc(-c4ccccn4)n3n2)cc1	–	13.5 µM (active)
COc1cccc(/C=N/N2C(=O)CSC2=S)c1O	–	1.2 µM (active)
COc1ccc(Nc2cc3n(c(=O)n2)CCc2cc(OC)c(OC)cc2-3)c(C)c1	–	12 µM (active)
Cn1c(-c2cc(Cl)ccc2O)nc2c1c(=O)[nH]c(=O)n2Cc1ccccc1	7.81	–
Cc1nc2ncccn2c1-c1csc(Nc2ccccc2)n1	–	2.39 µM (active)
CCN(CC)S(=O)(=O)c1cc(OC)ccc1N=Nc1ccc(O)c2ncccc12	-101	–
CNC(=O)c1cc2c(cn1)[nH]c1ccccc12	-22	–
O=C(O)CCN1C(=O)/C(=C/c2ccc(-c3nc4ccccc4s3)o2)SC1=S	–	3.01 µM (active)
Cc1ccc(C(=O)N2CCN(c3ccc(NC(=S)NC(=O)c4cccs4)cc3)CC2)cc1	-26.7	–
CCOC(=O)c1nc(Nc2ccc(Nc3ccccc3)cc2)c2ccccc2n1	–	13.5 µM (active)
O=c1oc(-c2ccco2)nc2ccccc12	–	13.5 µM (active)
COc1ccc(-c2nnc(NC(=O)c3ccc(S(=O)(=O)N(C)CC4CCCO4)cc3)o2)c(OC)c1 (centres undefined)	–	16.9 µM (active)
O=C(OCC(=O)c1ccc(Cl)cc1Cl)c1ccccn1	–	12 µM (active)
O=C1C(NS(=O)(=O)c2ccc(Br)cc2)=C(N2CCCCC2)C(=O)c2ccccc21	–	13.5 µM (active)
COC(=O)c1ccc(NC(=O)CSc2nc(=O)n3cccc(C)c3n2)cc1	–	13.5 µM (active)
N#C/C(=C\c1ccc(OC(=O)c2ccccn2)cc1)C(N)=O	–	12 µM (active)
O=C(CSc1nc2ccccc2n1CCc1ccccc1)c1ccc(O)c(O)c1	-27.5	–
